Assay outcomes (PubChem)
BH1578 lux ind = induces V. cholerae light production without autoinducers | V. cholerae BH1578 lux reporter, luminescence, 6 h | activation, % at 18.7 µM | hit rate 0.16% among 350,000 | AID 588436; in the data active = activation mostly above about 9.7%, no sharp cut-off
3CLpro inhibitor = SARS-CoV 3CLpro protease inhibition; P0C6X7; recombinant SARS-CoV 3CLpro, quenched FRET peptide cleavage; inhibition, % at 6 µM; hit rate 0.14% among 290,000; AID 1706; in the data active = inhibition above about 12%
GDH-TPI inh = counter-screen for M. tuberculosis FBA inhibitors: GDH-TPI coupled enzymes. hit rate 1.2% among 360,000. inhibition, % at 4.8 µM. GDH-TPI coupled enzyme counterscreen, NADH absorbance; in the data active = inhibition above about 30%
Mtb FBA inh = inhibitors of M. tuberculosis fructose-bisphosphate aldolase | P9WQA3 | purified M. tuberculosis FBA, fluorescence read-out | inhibition, % at 1 µM | hit rate 2.3% among 360,000 | AID 588726; in the data active = inhibition above about 27%
PrPC surface inh = reduces human prion protein on the cell surface. P04156. cell surface PrPC, TR-FRET read-out. inhibition, % at 13.8 µM. hit rate 0.43% among 370,000; in the data active = inhibition above about 24%
PrPC confirm = cell surface PrPC inhibition, TR-FRET confirmation. shares compounds with PrPC surface inh. cell surface PrPC level. inhibition, % at 13.8 µM. hit rate 65% among 1,500; in the data active = inhibition above about 25%
LD9 cytotox = counter-screen for PrPc inhibitors: cytotoxicity in LD9 cells; shares compounds with PrPC surface inh; luminescence viability; inhibition, % at 13.8 µM; hit rate 29% among 1,500; AID 743201; in the data active = inhibition above about 9.5%
Each line names hits and unclear results; the compound was inactive in the other large screens (follow-up assays come after a bar, where shown). Compounds with a hit are over-represented: about 3.9% of the library has one in this group of screens.

COC(=O)[C@]12C[C@H](CC(=O)N3CCCCC3)C(=O)N(CCC3=CCCCC3)C1=C[C@H](C(C)(C)C)O[C@@H]2C	none (no result: BH1578 lux ind, 3CLpro inhibitor, GDH-TPI inh, Mtb FBA inh)
CCOC(=O)c1sc(NC(=S)NC(=O)CC(C)C)cc1C	PrPC surface inh 36.8 | PrPC confirm 39.7 | LD9 cytotox inactive
CCSc1nnc2ccc(-c3ccc(C)cc3)nn12	PrPC surface inh 42.3 | PrPC confirm inactive | LD9 cytotox inactive
O=C(CCn1cnc2ccccc2c1=O)Nc1cccc(Cl)c1	none
COc1ccc(OC)c(C(=O)COC(=O)c2ccc([N+](=O)[O-])o2)c1	none (no result: 3CLpro inhibitor)
Cc1cc(C(=O)COc2ccc(F)cc2Br)c(C)n1C1CC1	none (no result: 3CLpro inhibitor)
CC(C)(C)c1ccc(NC(=O)COc2ccc(-n3ccnc3)cc2)cc1	PrPC surface inh 27.9 | PrPC confirm inactive | LD9 cytotox 12.2
O=C(CCl)Nc1nc(-c2ccco2)c(-c2ccco2)s1	PrPC surface inh 43.8 | PrPC confirm 31.9 | LD9 cytotox inactive
CCOC(=O)C1=NN(c2ccc(OC)cc2)C2C(=O)N(c3ccccc3OC)C(=O)C12 (centres undefined)	none
NC(=O)c1ccc2c(=O)n3c(-c4cc(Cl)c(N)c(Cl)c4)csc3nc2c1	PrPC surface inh 32.1 (no result: 3CLpro inhibitor) | PrPC confirm inactive | LD9 cytotox inactive
CCc1nc2ccc(C(=O)Nc3cccc(OCC(=O)N(C)C)c3)cn2c1N(C)Cc1cc2ccccc2s1	none (no result: 3CLpro inhibitor)
CCOC(=O)COc1cc(Br)c(/C=N/Nc2ccccc2)cc1OC	PrPC surface inh 61.1 | PrPC confirm 64.2 | LD9 cytotox inactive
COc1ccc(C(=O)NNC(=O)C(Cc2ccc(O)cc2)NC(=O)c2ccccc2NC(=O)c2ccc(OC)cc2)cc1 (centres undefined)	PrPC surface inh 119.0 | PrPC confirm inactive | LD9 cytotox inactive
Cc1ccc2[nH]c3c(=S)nc[nH]c3c2c1	PrPC surface inh 129.1 | PrPC confirm 147.3 | LD9 cytotox inactive
O=C1c2ccccc2NC(c2cccc(O)c2)N1NS(=O)(=O)c1ccccc1 (centres undefined)	none
CCCCNC(=O)c1cn(CC)c2ccc(S(=O)(=O)N3CCCCCC3)cc2c1=O	none
CCOC(=O)C1(C)CCCN1C(=O)c1csnn1 (centres undefined)	none (no result: 3CLpro inhibitor)
Cc1ccc(C(=O)Nc2cc(S(=O)(=O)N3CCOCC3)ccc2N2CCCC2)cc1	PrPC surface inh 46.0 (no result: 3CLpro inhibitor) | PrPC confirm 49.6 | LD9 cytotox inactive
c1ccc(Cn2nnnc2C(c2cccs2)N2CCCCCC2)cc1 (centres undefined)	PrPC surface inh 28.5 | PrPC confirm inactive | LD9 cytotox inactive
CCN1/C(=C/C=C/C2=[N+](CC)c3ccccc3C2(C)C)C(C)(C)c2ccccc21	PrPC surface inh 77.0 (no result: 3CLpro inhibitor) | PrPC confirm 95.9 | LD9 cytotox 78.3
Cc1ccc(NS(=O)(=O)c2ccc(Cl)c(C(=O)Nc3cccc(C(=O)O)c3)c2)cc1	none
CC(C)CCN(C(=O)c1ccccn1)c1c(N)n(Cc2ccccc2)c(=O)[nH]c1=O	none (no result: 3CLpro inhibitor)
O=C1NCCc2c1[nH]c1ccc([N+](=O)[O-])cc21	none
CC(=NCc1cccnc1)c1c(O)n(-c2ccc(C)cc2)c(=O)[nH]c1=O	PrPC surface inh 85.0 (no result: BH1578 lux ind) | PrPC confirm 65.2 | LD9 cytotox inactive
CCCOc1ccc(C2NC(=S)NC(C)=C2C(=O)c2ccccc2)cc1OC (centres undefined)	PrPC surface inh 49.6 | PrPC confirm 53.0 | LD9 cytotox inactive
COc1ccc(-c2cc(NCCc3ccncc3)n3ncnc3n2)cc1	PrPC surface inh 105.9 (no result: BH1578 lux ind) | PrPC confirm inactive | LD9 cytotox inactive
CCOC(=O)c1sc(NC(=S)NC(=O)C2CCCC2)cc1C	PrPC surface inh 25.9 | PrPC confirm 56.3 | LD9 cytotox inactive
O=C(c1ccccc1)N1CCOC(O)(c2ccccc2)C1c1ccccc1 (centres undefined)	none (no result: 3CLpro inhibitor)
CCCCN(CC)Cc1c(O)ccc2c3c(c(=O)oc12)CCC3	none (no result: Mtb FBA inh)
CCCCCCCC/C=C\CCCCCCCC(=O)NCCc1ccc(O)c(O)c1	PrPC surface inh 82.9 (no result: 3CLpro inhibitor) | PrPC confirm 44.2 | LD9 cytotox 64.6
CCOC(=O)c1c(C)n(CC)c2c1cc(O)c1ccccc12	PrPC surface inh 24.7 | PrPC confirm inactive | LD9 cytotox inactive
O=C(NCc1ccco1)c1cccc(NC(=O)c2ccccc2)c1	PrPC surface inh 27.5 (no result: BH1578 lux ind) | PrPC confirm 28.5 | LD9 cytotox inactive
Cc1ccc(C)c(NC(=O)c2nnn(Cc3ccccc3)c2N)c1	PrPC surface inh 27.4 | PrPC confirm inactive | LD9 cytotox inactive
COCCCNc1ccn2nc(-c3ccc(OCc4ccccc4)cc3)cc2n1	PrPC surface inh 41.6 (no result: 3CLpro inhibitor) | PrPC confirm 29.6 | LD9 cytotox inactive
BrC(=C\c1ccccc1)/C=N/n1cnnc1	PrPC surface inh 34.4 | PrPC confirm inactive | LD9 cytotox 37.3
COCCCNC(=O)c1c(N)n(/N=C/c2cccs2)c2nc3ccccc3nc12	none
O=C(CNC(=O)N1CC(=O)Nc2ccccc21)NCc1cccc(Cl)c1	none
CC(C)(C)c1csc(NC(=O)CCc2ccccc2)n1	PrPC surface inh 26.3 | PrPC confirm inactive | LD9 cytotox inactive
CCOC(=O)c1c(C)oc2ccc(OCC(N)=O)cc12	none
S=C(NCc1ccco1)N/N=C/c1ccccc1Cl	none
Cc1sc2ncnc(Sc3ccccc3C(=O)O)c2c1C	PrPC surface inh 93.6 | PrPC confirm 120.6 | LD9 cytotox inactive
Cc1ccc2nc(NC(=O)c3ccccn3)sc2c1	PrPC surface inh 25.2 | PrPC confirm 61.0 | LD9 cytotox 77.0
Clc1cccc(CNc2ccn3nc(-c4ccc(OCc5ccccc5)cc4)cc3n2)c1	PrPC surface inh 37.1 (no result: 3CLpro inhibitor) | PrPC confirm 31.6 | LD9 cytotox inactive
Cc1ccc(C(=O)Nc2cccc(C(=O)NCc3ccco3)c2)cc1	PrPC surface inh 39.0 | PrPC confirm inactive | LD9 cytotox 17.0
O=C(Nc1ccccc1C(=O)Nc1nccs1)c1ccccc1	none (no result: BH1578 lux ind, 3CLpro inhibitor, GDH-TPI inh)
CCC(=O)N1CCCC(C)(C(=O)NS(=O)(=O)c2cccs2)C1 (centres undefined)	none (no result: 3CLpro inhibitor)
O=C(Cc1cccs1)Nc1cccc(C(=O)Nc2ccco2)c1	PrPC surface inh 27.1 | PrPC confirm inactive | LD9 cytotox inactive
O=C(NNc1ccc(-c2csnn2)cc1)c1cc(Cl)cc(Cl)c1	PrPC surface inh 26.6 | PrPC confirm 31.9 | LD9 cytotox inactive
CCC(C)(C)NC(=O)CN(Cc1cccs1)C(=O)C(=O)Nc1ccc2c(c1)OCCO2	none
O=c1cc(CNc2cc(C(F)(F)F)cc(C(F)(F)F)c2)nc2sccn12	PrPC surface inh 28.6 | PrPC confirm inactive | LD9 cytotox inactive
